Data: the supplement of paper PMC6555819

system: VDR:RXRa (NR concentration 270 nM, RXRa partner concentration 90 nM); test: PBM binding z-score (relative to random genomic background probes); higher = stronger binding; sequences stand for … in GC…GCGATTGACAGCGTAGAATGAAGG
Description: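 Protein-binding microarray (Agilent 4x180K custom design, double-stranded 60-nt probes: 5' GC cap, 34-nt variable region, 24-nt constant primer region; full probe sequence given). Purified or IVT nuclear receptor:RXRα heterodimers (3:1 NR:RXRα, mostly 270:90 nM) or homodimers were incubated for 1 h in PBS with 2% milk and no ligand, then detected with Alexa488 antibodies. Fluorescence from o1-orientation probes (~5 replicates averaged) was converted to z-scores against 500 random hg19 background probes. Variable regions are seed direct-repeat (DR0–DR5) sites, all their single-nucleotide variants and half-site ablations.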

**Q.** TCGAGTAGGTTACCAATGGGGCAATCAGCTTTCT was tested. Which PBM binding z-score did it give?
**A.** 0.0268

**Q.** With CCGACTGGGGCAAGGTTAACATAACGCACAGCCA as the sequence, how does the PBM binding z-score read?
**A.** 0.295

**Q.** With CTAACTAGGTCAAGGACAGTGAATCTCCGCACGC as the sequence, how does the PBM binding z-score read?
**A.** 1.3

**Q.** CGTCCAAGGTCAGCAAGTCAGTGAAAGCGACGTG was tested. Which PBM binding z-score did it give?
**A.** 2.93

**Q.** With CTACCCAGGTGAACAAGGTCGTTGATTACTATTC as the sequence, how does the PBM binding z-score read?
**A.** 5.31

**Q.** With ATTTCTAGGTAACAAGTTCAGTGAAAGAGAGGAC as the sequence, how does the PBM binding z-score read?
**A.** 2.56

**Q.** With ATCGAAACGTCGAGGTGAGTATAGAGAAAGGGAA as the sequence, how does the PBM binding z-score read?
**A.** -0.325

**Q.** How did the PBM binding z-score turn out when TCATATAGGTAATATAGGTGAAAGTCGGCATCTA was run?
**A.** 0.836

**Q.** With GGAACGAGGGCATTCGAGTTGATCGCATGGCGAT as the sequence, how does the PBM binding z-score read?
**A.** 3.61

**Q.** Which PBM binding z-score does the source give for TCGAGTAGGTTAGTTGGGGCATTCAGCCAACATA here?
**A.** 0.811

**Q.** For CCTACTGGGCCCTTCAGAGGTCATTGATCATATG, which PBM binding z-score is on record?
**A.** 3.41

**Q.** TCTCGGAGGACACGAAAGGTCCGAGCTCGACATC was tested. Which PBM binding z-score did it give?
**A.** -0.242

**Q.** For TAGCCTAGGTCATGCGAGCCAGTATAGTGTCGGC, which PBM binding z-score is on record?
**A.** 1.92

**Q.** With AGAACGTGGGCAATGAGTTGATAGCACGGGTGGC as the sequence, how does the PBM binding z-score read?
**A.** 0.69

**Q.** How did the PBM binding z-score turn out when CCGAGTAGGTTATGGGGCATTCGGGCAACGGTGA was run?
**A.** -0.16

**Q.** How did the PBM binding z-score turn out when CCTACTGGGCCACGAAAGGTCATAGATTCAGTGA was run?
**A.** 3.89

**Q.** With ATCTCTAGGGAAGACTCAGTTCAGTGAAGAACGC as the sequence, how does the PBM binding z-score read?
**A.** 0.408

**Q.** For GCTAGCAGACCATTTGGGTCACTCAATGACGGGC, which PBM binding z-score is on record?
**A.** -0.0299

**Q.** GCTTGTAGATCAAAGTTAAGAAAGACTAAGCTAA was tested. Which PBM binding z-score did it give?
**A.** -0.483

**Q.** CCAAGTTGGTCAGGAGGTCACACACCGGATATGA was tested. Which PBM binding z-score did it give?
**A.** 4.08

**Q.** Which PBM binding z-score does the source give for AGAACGAGGGCACGATGAGTTGATAGCAGAGTAG here?
**A.** 2.32

**Q.** For CAAACTAGGTCATCCAGGACAGTGAATACATTGA, which PBM binding z-score is on record?
**A.** 4.58

**Q.** CCTAATGGGCCAAAAAGGTCATTGATGCCGATAA was tested. Which PBM binding z-score did it give?
**A.** 5.11

**Q.** For AGAATGAGGTTATTAAGATCAGGGACTTGCGGTC, which PBM binding z-score is on record?
**A.** 2.47

**Q.** With TCTCGAAGGACACGAAAGGTCAGAGCTCGACATC as the sequence, how does the PBM binding z-score read?
**A.** 3.06

**Q.** For TCTGCTAGGTGAACGATGGTCAGCTAATCTGCTA, which PBM binding z-score is on record?
**A.** -0.621

**Q.** How did the PBM binding z-score turn out when ATATTTAGGTTAGCTGGGGTCATTCAGACTAGGC was run?
**A.** 6.03

**Q.** With TCTCGGAGGACACGAAAGGTCAGAGCGCGACATC as the sequence, how does the PBM binding z-score read?
**A.** 3.45

**Q.** AATACAGAGTCATCGTAGGCCAGAGTACGCACAG was tested. Which PBM binding z-score did it give?
**A.** -0.242

**Q.** Which PBM binding z-score does the source give for AAAACAGGGTCACTAGGCCAGAGTAGGTACGAAT here?
**A.** 4.38

**Q.** For CCTCGGAGGACAGATGGTCAGAGCTGTCCGCTTT, which PBM binding z-score is on record?
**A.** -0.581

**Q.** With CGAACTCGGTCAGAACAGGACAGTGAAGGATGAT as the sequence, how does the PBM binding z-score read?
**A.** -0.191

**Q.** Which PBM binding z-score does the source give for TCTAGTTGGTCAAGGAGGTCACACACGACGGGTA here?
**A.** 5.23

**Q.** How did the PBM binding z-score turn out when CGTCAAAATTCAACTAAGGTAACGTAAAGCACGC was run?
**A.** 0.298

**Q.** TCCTGTAGATCAACAGGAGGTTAAGAAAGATCGA was tested. Which PBM binding z-score did it give?
**A.** 0.266

**Q.** For CAAACTAGGTCAAGGCCAAAGTCGGTTTGTGCCA, which PBM binding z-score is on record?
**A.** 1.84

**Q.** For TCTATTAGTTGAAGGGAAACCGACGAGTCCGTTT, which PBM binding z-score is on record?
**A.** 0.851

**Q.** Which PBM binding z-score does the source give for TCTATTAGTTGACGGGCAACCGACGAGTCCGTTT here?
**A.** 0.671

**Q.** With AGTCAAAGTTCACTAGGTCACGTAAGATTCAGCT as the sequence, how does the PBM binding z-score read?
**A.** 5.1

**Q.** With ACTAGTAGTTGACTTAGGGCAACCGATACGACGC as the sequence, how does the PBM binding z-score read?
**A.** 0.0405
